Reference: PubChem BioAssay AID1508619 (National Center for Advancing Translational Sciences (NCATS), 2020)
Inconclusive results are not listed. Where a call stands in place of a potency, no number is given. Calls of active or inactive are those of the source. Calls follow the shape of the dose curve; as a rule, active = well fitted inhibition curve with a large enough effect; inconclusive = small, poorly fitted or top-dose-only effect; inactive = no such curve, though single readings can be large or run the other way.

Assay: Counterscreen qHTS for Identification of Calcium Integrin Binding Protein 1 (CIB1) Competitor
Conditions: series mostly up to 114 µM
Procedure, shortened: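 Compounds (final up to 114 uM) preincubated 15 min at room temperature with 1 uM CIB1-GST in calcium-containing HEPES pH 7.4 buffer; 100 nM scrambled FITC peptide added, and fluorescence polarization (480/540) measured after another 15 min.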
Potency is read from the fitted curve at half-maximal effect.

CN(C(=O)c1cccs1)c1cccnc1
Potency: 44.7 µM (active)

N#Cc1ccc(N[S+](=O)([O-])c2ccc(Nc3nc(-c4ccccc4)cs3)cc2)cc1
Potency: 44.7 µM (active)

Cc1cnc(-c2ccccc2C(C)C)nc1NCc1ccc(-c2ccc(F)nc2)cc1
Potency: 44.7 µM (active)

C[C@H](Cc1ccc(O)c(O)c1)[C@@H](C)Cc1ccc(O)c(O)c1
Potency: 12.6 µM (active)

O=S(=O)(c1ccc2nc(Cl)c(Cl)nc2c1)N1CCN(S(=O)(=O)c2c(F)cccc2F)CC1
Potency: inactive

O=C(O)c1c(Cl)c(Cl)c(Cl)c(Cl)c1-c1c2cc(I)c(=O)c(I)c-2oc2c(I)c(O)c(I)cc12
Potency: inactive

CCCCC(CC)CN=C(N)NC(N)=NCCCCCCN=C(N)NC(N)=NCC(CC)CCCC (stereo unspecified)
Potency: inactive

Cc1ccc(Cl)cc1NC(=O)c1nc[nH]c1C(=O)Nc1nc2ccccc2[nH]1
Potency: inactive

CCOc1ccc(CCNC(=O)c2ccc(N3N=C(C)CC3=O)cc2)cc1OCC
Potency: inactive

CSC(Cc1ccc(Cl)cc1)C(=O)Nc1ccc(Cl)cc1C(=O)O (stereo unspecified)
Potency: inactive

CO[C@@H]1C(N(C)C(=O)c2ccccc2)C[C@H]2O[C@]1(C)n1c3ccccc3c3c4c(c5c6ccccc6n2c5c31)C(=O)NC4=O (stereo partly specified)
Potency: 22.4 µM (active)

O=C(O)c1ccc(-c2ccc3ncnc(NCc4nccs4)c3c2)o1
Potency: inactive

CN1CCc2cccc3c2[C@H]1Cc1ccc(O)c(O)c1-3
Potency: inactive

O=C1CCCC2=C1C(c1ccncc1)N=C(Nc1nc3ccccc3o1)N2 (stereo unspecified)
Potency: inactive

NC[C@@H](O)c1ccc(O)c(O)c1
Potency: inactive

NC(=O)c1ccc(O)c2ncccc12
Potency: inactive
